Measurements published in PubChem BioAssay AID1159580 (chemical genetic matrix, 2015).
About 2,000 (36%) of roughly 5,500 compounds were called active. Roughly 18% stayed inconclusive and do not appear here. No stated cut-off is given here; in the data, active means normalized growth mostly below about 0.91 (no sharp cut-off); inconclusive means no clear call, values can overlap the other calls; inactive means mostly above about 0.92. The list shows a part of the results.

Experiment: chemical genetic growth profiling, strain panel (AID 1159580);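 further: tested at 20 µM; growth read once vehicle control cultures reached saturation at 30 °C; 1 = growth at the plate median or of vehicle wells; lower values mean less growth of the strain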
Settings: growth OD

Measured: normalized growth

OCC(O)Cc1ccc2c(c1)OCO2 (centres undefined)
inactive: S. cerevisiae deletion strains, locus YJR043C, strain POL32, active compounds read low 0.995 | S. cerevisiae deletion strains, locus YJR075W, strain HOC1, active compounds read low 0.984 | S. cerevisiae deletion strains, locus YKL009W, strain mrt4, active compounds read low 1 | S. cerevisiae deletion strains, locus YKL068W, active compounds read low 1 | S. cerevisiae deletion strains, locus YKL085W, strain MDH1 (second series), active compounds read low 1.03 | S. cerevisiae deletion strains, locus YKL085W, strain MDH1, active compounds read low 1.03 | S. cerevisiae deletion strains, locus YKL160W, strain elf1, active compounds read low 1 | S. cerevisiae deletion strains, locus YKL190W, strain CNB1, active compounds read low 1.02 | S. cerevisiae deletion strains, locus YKR001C, strain vps1, active compounds read low 0.999 | S. cerevisiae deletion strains, locus YKR026C, strain gcn3, active compounds read low 0.989 | S. cerevisiae deletion strains, locus YKR091W, strain srl3, active compounds read low 1 | S. cerevisiae deletion strains, locus YLL001W, strain dnm1, active compounds read low 1 | S. cerevisiae deletion strains, locus YLL026W, active compounds read low 0.997 | S. cerevisiae deletion strains, locus YLL041C, strain sdh2, active compounds read low 0.994 | S. cerevisiae deletion strains, locus YLR027C, strain aat2, active compounds read low 0.976 | S. cerevisiae deletion strains, locus YLR039C, strain RIC1, active compounds read low 1.03 | S. cerevisiae deletion strains, locus YLR058C, strain SHM2, active compounds read low 1.02 | S. cerevisiae deletion strains, locus YLR102C, strain apc9, active compounds read low 1 | S. cerevisiae deletion strains, locus YLR221C, strain rsa3, active compounds read low 0.997 | S. cerevisiae deletion strains, locus YLR258W, strain gsy2, active compounds read low 1.01 | S. cerevisiae deletion strains, locus YLR262C, strain YPT6 (second series), active compounds read low 1.01 | S. cerevisiae deletion strains, locus YLR262C, strain YPT6, active compounds read low 1.06 | S. cerevisiae deletion strains, locus YLR268W, strain sec22, active compounds read low 1 | S. cerevisiae deletion strains, locus YLR320W, strain mms22, active compounds read low 0.983 | S. cerevisiae deletion strains, locus YLR330W, strain CHS5, active compounds read low 1.01 | S. cerevisiae deletion strains, locus YLR342W, strain FKS1 (second series), active compounds read low 0.99 | S. cerevisiae deletion strains, locus YLR342W, strain FKS1, active compounds read low 0.992 | S. cerevisiae deletion strains, locus YLR357W, strain rsc2, active compounds read low 0.973 | S. cerevisiae deletion strains, locus YLR370C, strain arc18, active compounds read low 1 | S. cerevisiae deletion strains, locus YLR371W, strain rom2, active compounds read low 0.989 | S. cerevisiae deletion strains, locus YLR384C, strain iki3, active compounds read low 0.992 | S. cerevisiae deletion strains, locus YLR418C, strain cdc73, active compounds read low 1.02 | S. cerevisiae deletion strains, locus YML016C, strain PPZ1, active compounds read low 1.01 | S. cerevisiae deletion strains, locus YML032C, strain rad52, active compounds read low 0.989 | S. cerevisiae deletion strains, locus YML120C, strain ndi1, active compounds read low 0.995 | S. cerevisiae deletion strains, locus YML124C, strain tub3, active compounds read low 0.996 | S. cerevisiae deletion strains, locus YMR058W, strain fet3, active compounds read low 1.01 | S. cerevisiae deletion strains, locus YMR078C, strain ctf18, active compounds read low 0.99 | S. cerevisiae deletion strains, locus YMR125W, strain sto1, active compounds read low 0.997 | S. cerevisiae deletion strains, locus YMR129W, active compounds read low 0.994 | S. cerevisiae deletion strains, locus YMR205C, strain PFK2, active compounds read low 0.981 | S. cerevisiae deletion strains, locus YMR223W, strain ubp8, active compounds read low 0.987 | S. cerevisiae deletion strains, locus YMR231W, strain pep5, active compounds read low 0.996 | S. cerevisiae deletion strains, locus YMR263W, strain SAP30, active compounds read low 1.03 | S. cerevisiae deletion strains, locus YMR307W, strain GAS1, active compounds read low 0.956 | S. cerevisiae deletion strains, locus YNL067W, strain RPL9B, active compounds read low 1.03 | S. cerevisiae deletion strains, locus YNL071W, strain lat1, active compounds read low 1.01 | S. cerevisiae deletion strains, locus YNL128W, strain TEP1, active compounds read low 1.02 | S. cerevisiae deletion strains, locus YNL153C, strain GIM3, active compounds read low 1.03 | S. cerevisiae deletion strains, locus YNL209W, strain ssb2, active compounds read low 1.02 | S. cerevisiae deletion strains, locus YNL233W, strain BNI4, active compounds read low 1.04 | S. cerevisiae deletion strains, locus YNL248C, strain rpa49, active compounds read low 0.979 | S. cerevisiae deletion strains, locus YNL250W, strain rad50, active compounds read low 1.01 | S. cerevisiae deletion strains, locus YNL271C, strain bni1, active compounds read low 0.996 | S. cerevisiae deletion strains, locus YNL298W, strain CLA4, active compounds read low 1.01 | S. cerevisiae deletion strains, locus YNL307C, strain MCK1, active compounds read low 0.999 | S. cerevisiae deletion strains, locus YNL322C, strain KRE1 (second series), active compounds read low 1 | S. cerevisiae deletion strains, locus YNL322C, strain KRE1, active compounds read low 1.01 | S. cerevisiae deletion strains, locus YNR049C, strain mso1, active compounds read low 0.989 | S. cerevisiae deletion strains, locus YNR052C, strain pop2, active compounds read low 0.989 | S. cerevisiae deletion strains, locus YOL006C, strain TOP1, active compounds read low 1.07 | S. cerevisiae deletion strains, locus YOL012C, strain htz1 0.853 | S. cerevisiae deletion strains, locus YOL147C, strain pex11, active compounds read low 1 | S. cerevisiae deletion strains, locus YOR001W, strain rrp6, active compounds read low 0.985 | S. cerevisiae deletion strains, locus YOR061W, strain CKA2, active compounds read low 1.02 | S. cerevisiae deletion strains, locus YOR069W, strain VPS5, active compounds read low 1 | S. cerevisiae deletion strains, locus YOR070C, strain gyp1, active compounds read low 1 | S. cerevisiae deletion strains, locus YOR080W, strain dia2, active compounds read low 0.988 | S. cerevisiae deletion strains, locus YOR083W, strain WHI5, active compounds read low 1 | S. cerevisiae deletion strains, locus YOR106W, strain vam3, active compounds read low 1.03 | S. cerevisiae deletion strains, locus YOR136W, strain idh2, active compounds read low 0.993 | S. cerevisiae deletion strains, locus YOR144C, strain elg1, active compounds read low 0.997 | S. cerevisiae deletion strains, locus YOR184W, strain ser1, active compounds read low 0.99 | S. cerevisiae deletion strains, locus YOR265W, strain rbl2, active compounds read low 1 | S. cerevisiae deletion strains, locus YOR270C, strain vph1, active compounds read low 1.03 | S. cerevisiae deletion strains, locus YOR290C, strain snf2, active compounds read low 1.01 | S. cerevisiae deletion strains, locus YOR316C, strain cot1, active compounds read low 0.997 | S. cerevisiae deletion strains, locus YPL051W, strain arl3, active compounds read low 1 | S. cerevisiae deletion strains, locus YPL055C, strain LGE1, active compounds read low 1.06 | S. cerevisiae deletion strains, locus YPL078C, strain atp4, active compounds read low 1.02 | S. cerevisiae deletion strains, locus YPL106C, strain sse1, active compounds read low 0.979 | S. cerevisiae deletion strains, locus YPL240C, strain hsp82, active compounds read low 1 | S. cerevisiae deletion strains, locus YPL241C, strain CIN2, active compounds read low 1.01 | S. cerevisiae deletion strains, locus YPR119W, strain clb2, active compounds read low 0.995 | S. cerevisiae deletion strains, locus YPR141C, strain kar3, active compounds read low 0.997 | S. cerevisiae deletion strains, locus YPR163C, strain tif3, active compounds read low 0.992 | S. cerevisiae deletion strains, locus YPR167C, strain met16, active compounds read low 0.996 | S. cerevisiae deletion strains, strain wtn01, active compounds read low 0.997 | S. cerevisiae strains, strain wild type, active compounds read low 1.01
